# Values joined by “and” are separate entries in the source; they are usually repeats but may differ in a detail not shown here. Identical values can stand only once. The whole screen tested about 2,400 compounds, of which about 1,400 (58%) were called active.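 Rule for the calls: active = inhibition of 30% or more at any tested dose; inconclusive = primary hits over the limit that were never retested; inactive = the rest.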 The set was probably picked from earlier hits. The list shows a part of the results.
# Assay: ADP Hunter readout inhibition without MgcRacGAP – biochemical, coupled enzyme counter-screen, artefact control for MgcRacGAP inhibitor project, dose response (AID 624351);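 note: signal is the ADP detection kit reading of free GDP without any GAP enzyme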;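 for inhibition: 0% = median positive control wells and 100% = median negative control wells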
# Details: fluorescence, no MgcRacGAP; series mostly up to 80 µM; inhibition: at the top concentration
Structure (SMILES),IC50,inhibition
O=C1NC(=O)C(=Cc2c(Cl)cccc2Cl)C(=O)N1,,2.89% (inactive)
COc1ccc(CCNCc2cccc(C(F)(F)F)c2)cc1OC,,7.61% (inactive)
Cc1ccc(CN2CCN(Cc3ccccc3F)CC2)cc1,,25.6% (inactive)
O=C(O)CCn1cc(C=C2C(=O)NC(=S)NC2=O)c(-c2cccc(Br)c2)n1,,2.64% (inactive)
O=C(O)CCn1cc(C=C2C(=O)NC(=O)NC2=O)c(-c2ccc(Br)cc2)n1,,2% (inactive)
COc1ccc(N2CC2c2ccncc2)cc1 (stereo not given),,15.4% (inactive)
Nc1ccc(-c2ccc(N)cc2)cc1,8 µM (active),
Cc1cc(-c2cc(C)c(N)c(C)c2)cc(C)c1N,11.2 µM (active),
C1=Cc2ccccc2Nc2ccccc21,12.4 µM (active),
CCc1ccc(CNCCc2c[nH]c3ccccc23)cc1,,14.5% (inactive)
Cc1cc(/C=C2\C(=O)NC(=O)N(c3ccc(Br)cc3)C2=O)c(C)n1-c1cc(C(=O)O)cc(C(=O)O)c1,,-1.86% (inactive)
COc1ccccc1OCC#CCN1CCCC(C)C1 (stereo not given),,14.2% (inactive)
COc1ccc(CN2CCN(Cc3ccccc3OC)CC2)cc1,,26.5% (inactive)
COc1cc(N2CCOCC2)ccc1/C=C1\C(=O)NC(=O)N(Cc2ccc3c(c2)OCO3)C1=O,,4.02% (inactive)
COP(=S)(OC)SCn1nnc2ccccc2c1=O,,3.35% (inactive)
CN1CCN(c2ccc(N)cc2)CC1,42.7 µM (active),
COc1ccc(-n2c(/C=C/c3ccc(O)c(OC)c3)nc3ccccc3c2=O)cc1,43.2 µM (active),
O=C1NC(=S)N(C2CC2)C(=O)/C1=C/c1ccc2c(c1)CCN2CCCCl,,-10.9% (inactive)
Cc1ccc(OCC(=O)N2CCN(CC3CC4C=CC3C4)CC2)cc1 (stereo not given),,4.58% (inactive)
CN1CCN(c2ccc(N)c(N3CCN(C)CC3)c2)CC1,56 µM (active),
O=C1NC(=O)N(c2ccc3c(c2)OCO3)C(=O)/C1=C\c1ccc(-c2ccccc2C(=O)O)o1,,2.82% (inactive)
CN1C2CCC1/C(=C/c1ccccn1)C(=O)/C2=C\c1ccccn1,,1.44% (inactive)

Structure (SMILES),IC50,inhibition
Cc1cccc(N2C(=O)/C(=C/c3ccc(CN(CCC#N)S(C)(=O)=O)o3)C(=O)NC2=S)c1,,-15.4% (inactive)
O=[N+]([O-])c1ccc2c(c1)Cc1cc(O)ccc1-2,24.5 µM (active),
Cc1cc(N(C)C)ccc1N=Nc1ccc(N)cc1,33.7 µM (active),
COc1ccccc1-n1c(O)c(/C=C2\C=Nc3ccccc32)c(=O)[nH]c1=O,,-3.18% (inactive)
COc1cc(CNCCc2ccc3c(c2)OCO3)cc(OC)c1OC,,18% (inactive)
CN(C)c1ccc(NC(=O)CN2C(=O)CN=C(c3ccccc3)c3ccccc32)cc1,73.3 µM (active),
O=C1NC(=O)N(c2ccccc2)C(=O)/C1=C/c1coc2ccc(O)cc2c1=O,,7.15% (inactive)
O=c1c2ccccc2nc(/C=C/c2ccc(O)cc2)n1-c1ccccc1O,60.4 µM (active),
Nc1ccc(N=Nc2ccc(N)cc2)cc1,20.5 µM (active),
CN(C)[C@@H]1C(=O)C(C(N)=O)=C(O)[C@@]2(O)C(=O)C3=C(O)c4c(O)cccc4[C@@](C)(O)[C@H]3[C@H](O)[C@@H]12,,-9.39% [at 5 µM] (inactive)
NCCc1cc(O)c(O)cc1O,,-8.6% [at 5 µM] (inactive) and -17.1% [at 5 µM] (inactive)
C=CCN1C(=O)/C(=C/c2ccc(Br)s2)C(=O)NC1=S,,1.24% (inactive)
O=C(O)Cn1cc(/C=C2\C(=O)NC(=O)N(c3ccc(Cl)cc3)C2=O)c2ccccc21,,0.89% (inactive)
Cc1ccc(N2C(=O)NC(=O)/C(=C/c3ccoc3)C2=O)cc1,,1.28% (inactive)
O=C(NC1CCCCC1)Oc1cc2oc(=O)sc2cc1Cl,,6.33% (inactive)
Cc1nn(CCC#N)c2c1P(=S)(N1CCCC1)OC(c1ccc(F)cc1)=N2 (stereo not given),,2.38% (inactive)
Cc1ccc(OCC(=O)N2CCN(Cc3ccc([N+](=O)[O-])cc3)CC2)cc1,,11.2% (inactive)
CC[N+](C)(CC)CCCCOc1ccc2c(c1)C(=O)c1cc(OCCCC[N+](C)(CC)CC)ccc1-2,,-3.48% (inactive)
O=C1NC(=O)C(=Cc2cc(Cl)ccc2OCc2ccc(C(=O)O)cc2)C(=O)N1,,3.85% (inactive)
COc1ccc(CNCCc2ccc(Cl)cc2)c(OC)c1OC,,15.8% (inactive)
COc1ccc(CCNCc2ccccc2)cc1,,14.1% (inactive)
CN(C)C1C(=O)C(C(N)=O)=C(O)C2(O)C(=O)C3=C(O)c4c(O)cccc4C(C)(O)C3C(O)C12 (stereo not given),,-11.3% (inactive)

Structure (SMILES),IC50,inhibition
c1ccc(CN2CCN(Cc3ccc4ccccc4c3)CC2)cc1,,21% (inactive)
COc1cc(C=C2C(=O)NC(=O)NC2=O)ccc1OCc1ccc([N+](=O)[O-])cc1,,3.37% (inactive)
O=C(CNC1CCCC1)Nc1ccc(N2CCCCCC2)cc1,,23.6% (inactive)
CN(C)c1ccc(/C=C/c2cc[n+](C)c3ccccc23)cc1,47.2 µM (active) and 59.7 µM (active),
CC1CCCCN1Cc1cccnc1 (stereo not given),,21.8% (inactive)
c1ccc2c(c1)Nc1ccccc1S2,17.2 µM (active),
CN(C)c1ccc(/C=C/C=C/c2sc3ccccc3[n+]2C)cc1,70.2 µM (active),
O=P1(c2ccccc2)Nc2ccccc2N1c1ccccc1 (stereo not given),29.5 µM (active),
O=C1NC(=O)C(=Cc2coc3ccc(O)cc3c2=O)C(=O)N1,,6.5% (inactive)
CCc1c(C)nc(N)nc1N1N=C1SC(C(C)=O)C(C)=O,,12.9% (inactive)
COc1cc2c(ccc3c4cc(OC)c(OC)cc4c[n+](C)c23)cc1O,,25.9% (inactive)
CCN1CCN(c2ccc(N)c(C)c2)CC1,45.2 µM (active),
COc1ccccc1CNCCc1cccc(Cl)c1,,17.4% (inactive)
CSc1ccc(CN2CCN(Cc3ccccc3Cl)CC2)cc1,,23.1% (inactive)
O=C1NC(=O)C(=Cc2cccs2)C(=O)N1,,1.78% (inactive)
CCN1CCN(CC(c2ccccc2)c2ccccc2)CC1,,21.3% (inactive)
Cc1ccccc1N1C(=O)NC(=O)/C(=C\c2cnn(-c3ccccc3)c2)C1=O,,0.64% (inactive)
O=C(COc1ccccc1)N1CCN(C2CCCC2)CC1,,18.8% (inactive)
Cc1cc(-c2ccc(N)c(C)c2)ccc1N,14.2 µM (active),
NC(N)=N/N=C/c1ccc(N(c2ccccc2)c2ccccc2)cc1,,9.2% (inactive)
CC1=NCCc2c1[nH]c1cc(O)ccc21,10.2 µM (active),
O=C1CN(O)C(c2ccccc2)=c2cc(Br)ccc2=N1,,-8.57% (inactive)

Structure (SMILES),IC50,inhibition
COc1ccc(/C=C2\C(=O)NC(=S)N(C)C2=O)cc1C,,6.6% (inactive)
COc1cc(/C=C/c2nc3ccccc3c(=O)n2-c2ccccc2O)ccc1O,38.1 µM (active),
COc1cc(OC)c(OC)cc1/C=C1\C(=O)NC(=O)N(Cc2ccccc2)C1=O,,6.49% (inactive)
Cc1cc(/C=C2\C(=O)NC(=O)N(c3ccccc3F)C2=O)c(C)n1-c1cc(C(=O)O)cc(C(=O)O)c1,,-1.62% (inactive)
O=C1NC(=O)C(=Cc2ccco2)C(=O)N1,,1.13% (inactive)
Fc1ccc(CNCCc2ccccc2)cc1,,17.9% (inactive)
COc1ccc(/C=C2/C(=O)NC(=O)N(c3ccc(C)c(C)c3)C2=O)cc1CN1C(=O)c2ccccc2C1=O,,3.7% (inactive)
CC1CN1P(=O)(Oc1ccc2ccccc2c1)N1CC1C (stereo not given),,26.3% (inactive)
COc1cc(-c2ccc(N)c(OC)c2)ccc1N,8.45 µM (active),
N/C(=N\[N+](=O)[O-])N/N=C/c1ccc(O)cc1,20.8 µM (active),
O=C(O)CCn1cc(C=C2C(=O)NC(=S)NC2=O)c(-c2ccccc2)n1,,-0.34% (inactive)
CCN(CC)c1ccc(/C=C2/C(=O)NC(=O)N(Cc3ccco3)C2=O)cc1,,-0.29% (inactive)
COc1ccccc1N1CCN(Cc2cccc(Br)c2)CC1,,15.7% (inactive)
COc1ccc(Br)cc1CNCCc1cccc(Cl)c1,,18.7% (inactive)
COc1ccccc1OCC#CCN1CCCC1,,13.8% (inactive)
CSc1nc(N)c(N=Nc2ccc([As](=O)(O)O)cc2)c(=O)[nH]1,,5.1% (inactive)
CCc1ccc(N2C(=O)NC(=O)/C(=C\c3cc(C)n(-c4cc(C(=O)O)cc(C(=O)O)c4)c3C)C2=O)cc1,,-1.7% (inactive)
COc1cc(/C=C2/C(=O)NC(=O)N(c3ccccc3)C2=O)ccc1O,,20.2% (inactive)
C=CCN1C(=O)NC(=O)/C(=C/C=C/c2ccccc2)C1=O,,-1.77% (inactive)
Nc1ccc(Sc2ccc(N)cc2)cc1,10.4 µM (active),
O=C(COc1ccc2ccccc2c1)N1CCN(Cc2ccncc2)CC1,,27% (inactive)
Clc1ccc(OCC#CCN2CCCCCC2)cc1,,12.5% (inactive)

Structure (SMILES),IC50,inhibition
O=C(O)c1ccccc1-c1ccc(C=C2C(=O)N(c3ccccc3)C(=S)N(c3ccccc3)C2=O)o1,,-13.5% (inactive)
O=C1NC(=S)N(c2ccccc2)C(=O)/C1=C/c1ccco1,,0.33% (inactive)
COc1ccc(OC)c(N2C(=O)NC(=O)/C(=C/c3ccc([N+](=O)[O-])s3)C2=O)c1,,4.62% (inactive)
O=C1NC(=O)N(CCC2=CCCCC2)C(=O)/C1=C/c1ccc(O)cc1,,-1.03% (inactive)
CCN(CCCl)c1cc(CN(C)C)cc(NC(=O)c2ccc(C(=O)Nc3cc(CN(C)C)cc(N(CC)CCCl)c3)cc2)c1,,2.58% (inactive)
CN(C)c1ccc2c(c1)N=C(c1ccco1)OP2(=S)N1CCOCC1 (stereo not given),,3.53% (inactive)
Cn1cccc1/C=C1\C(=O)NC(=O)N(Cc2ccco2)C1=O,,4.1% (inactive)
Cc1cccc(OCC(=O)N2CCN(Cc3ccncc3)CC2)c1,,26.2% (inactive)
Nc1ccc2c3c(cccc13)-c1ccccc1-2,55.5 µM (active),
O=C(Cc1ccccc1)N1CCN(Cc2ccc(F)cc2)CC1,,18.8% (inactive)
COc1cc(N2CCOCC2)ccc1/C=C1\C(=O)NC(=O)N(Cc2cccs2)C1=O,,4.76% (inactive)
O=P(Oc1ccc(-c2ccccc2)cc1)(N1CC1)N1CC1,,12.6% (inactive)
Brc1cccc(CNCCc2ccc3c(c2)OCO3)c1,,15.8% (inactive)
CN(C)c1ccc(/C=C2/C(=O)NC(=O)N(Cc3ccco3)C2=O)cc1,,-2.93% (inactive)
Cc1cc(/C=C2\C(=O)NC(=O)N(c3cccc(F)c3)C2=O)c(C)n1-c1cc(C(=O)O)cc(C(=O)O)c1,,-5.74% (inactive)
COc1cccc(CN2CCN(Cc3cccc(F)c3)CC2)c1,,25.4% (inactive)
CNC(=O)Oc1ccc(-c2cn3cc(C)ccc3n2)cc1,37.7 µM (active),
CC1=NNC(=O)C1Br (stereo not given),,5.41% (inactive)
O=C(COc1ccccc1)N1CCN(CC2CC3C=CC2C3)CC1 (stereo not given),,10.5% (inactive)
Cc1ccc2c(C)c3ccc4ccccc4c3c[n+]2c1,,17.8% (inactive)
O=C(O)c1ccc(-n2c(O)c(/C=C3\C=Nc4ccccc43)c(=O)[nH]c2=O)cc1,,4.69% (inactive)
N/C(=N\N=C/c1ccc(-c2ccc(O)c(C(=O)O)c2)o1)N[N+](=O)[O-],,9.45% (inactive)
